The panel holds about 83,000 compounds, 20% with a hit somewhere; the sample as a whole holds those more often.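 Negative percent growth values reflect cell death: -40 means 40% of the cells present at the start died, and -100 means all died.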 Unmarked numbers belong to inactive results. Activity calls are given as the source filed them. How the source made its calls: active means growth percent below 10; inactive means the rest.
Tests used:
Test in all cases: NCI-60 one-dose screen, 48 h (100 = growth as untreated, 0 = no growth, -100 = all killed)
Details in all cases: 10 µM unless noted
HCT-15 colon = tested on: HCT-15 colon
HT29 colon = tested on: HT29 colon
SNB-19 CNS = tested on: SNB-19 CNS
U251 CNS = tested on: U251 CNS
PC-3 prostate = tested on: PC-3 prostate
SK-MEL-5 melanoma = tested on: SK-MEL-5 melanoma
UACC-62 melanoma = tested on: UACC-62 melanoma
LOX IMVI melanoma = tested on: LOX IMVI melanoma
SK-MEL-28 melanoma = tested on: SK-MEL-28 melanoma
SK-MEL-2 melanoma = tested on: SK-MEL-2 melanoma
EKVX NSCLC = tested on: EKVX NSCLC
SN12C renal = tested on: SN12C renal
UO-31 renal = tested on: UO-31 renal
TK-10 renal = tested on: TK-10 renal
ACHN renal = tested on: ACHN renal
CAKI-1 renal = tested on: CAKI-1 renal
A498 renal = tested on: A498 renal
CCRF-CEM leukemia = tested on: CCRF-CEM leukemia
MOLT-4 leukemia = tested on: MOLT-4 leukemia

SMILES	growth (HCT-15 colon)	growth (HT29 colon)	growth (SNB-19 CNS)	growth (U251 CNS)	growth (PC-3 prostate)	growth (SK-MEL-5 melanoma)	growth (UACC-62 melanoma)	growth (LOX IMVI melanoma)	growth (SK-MEL-28 melanoma)	growth (SK-MEL-2 melanoma)	growth (EKVX NSCLC)	growth (SN12C renal)	growth (UO-31 renal)	growth (TK-10 renal)	growth (ACHN renal)	growth (CAKI-1 renal)	growth (A498 renal) [%]	growth (CCRF-CEM leukemia)	growth (MOLT-4 leukemia)
C/C(Cc1ccc(Cl)cc1)=C(\c1ccc(OCCN2CCCCCC2)cc1)c1ccc(OC(=O)Cc2ccccc2)cc1	32.6%	9.8% (active)	74.4%	42.5%	54.2%	84.1%	75.1%	78.3%	71.3%	90.6%	90.2%	68.7%	44.6%	86.7%	85.2%	79.4%	92.5	57.2%	24.4%
CC[C@]12C=CCN3CC[C@@]4(c5ccc(OC)cc5N(C)[C@H]4[C@@](O)(C(=O)OC)[C@@H]1OC(=O)CCC(=O)N[C@@H](Cc1c[nH]c4ccccc14)C(=O)OC)[C@@H]32	97.2%	89.1%	96.3%	99.3%	80.5%	90.4%	92%	84.1%	37.6%	54.4%	93.3%	71.5%	83%	87.4%	93%	108%	83.4	28.9%	-35.5% (active)
COc1ccc(-c2nn(-c3ccccc3)cc2/C=C/C(=O)OCc2cn(-c3ccc(F)c(Cl)c3)nn2)cc1	88.5%	103%	85%	101%	60.5%	83.3%	80%	78.9%	115%	86.9%	101%	80.1%	43%	118%	83.3%	79.2%	77.3	101%	71.2%
C=C1CC2(OC1=O)C(=O)Nc1ccccc12 (stereo not drawn)	23%	42.7%	88.3%	91.2%	73.6%	81.2%	72.9%	35.3%	63.8%	92.5%	74.4%	40.5%	19.7%	22.3%	7.77% (active)	31.5%	72.8	0.987% (active)	18.7%
O=C1c2cccnc2C(=O)c2c1c(C(=O)OCCN1CCCCC1)c1ccccn21	-48.4% (active)	-9.8% (active)	-31.8% (active)	-29.9% (active)	9.27% (active)	-97% (active)	-41.2% (active)	-58.6% (active)	-37.9% (active)	-45.4% (active)	4.44% (active)	-68.8% (active)	-12.7% (active)	-14.3% (active)	-66% (active)	2.16% (active)	47.3	-8.77% (active)	-19.1% (active)
C=C1CCC2C3(C)COC(c4ccc(SC)cc4)OC3CCC2(C)C1C/C=C1/C(=O)OCC1O (stereo not drawn)	68.7%	34.4%	109%	60.7%	57.6%	65.3%	66.3%	23.3%	104%	64.8%	56.1%	65.6%	60.7%	101%	74.2%	75.3%	96.7	2.76% (active)	5.06% (active)
CN1CCN(Cc2ccc(NC(=O)c3cncc(C#Cc4cncc5nccnc45)c3)cc2C(F)(F)F)CC1	40.6%	22.7%	92.1%	76.3%	67.6%	41.9%	16.6%	-7.67% (active)	13.3%	-13.2% (active)	71.2%	31.7%	20.4%	96%	24%	22.2%	21.4	58.2%	37%

Source: PubChem BioAssay (NCI)
